CatB inh: blocks human cathepsin B protease activity; P07858; purified cathepsin B, fluorogenic substrate, fluorescence; inhibition, %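 (tested at 10 µM)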; 63,000 compounds, 0.1% hits; in the data active = inhibition above about 21%;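 also: 0% = enzyme with no compound and 100% = no enzyme blank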
CatS block: human cathepsin S inhibition; P25774; recombinant cathepsin S, AMC dipeptide fluorescence, pooled mixtures; inhibition, %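 (tested at 5 µM per compound within 10-compound mixtures)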; 62,000 compounds, 0.06% hits; AID 501; in the data active = inhibition above about 32%, passing the limit was not always enough;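 also: 0% = enzyme without compound and 100% = blank without enzyme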
Target sequence (P25774 115-331 limits assumed): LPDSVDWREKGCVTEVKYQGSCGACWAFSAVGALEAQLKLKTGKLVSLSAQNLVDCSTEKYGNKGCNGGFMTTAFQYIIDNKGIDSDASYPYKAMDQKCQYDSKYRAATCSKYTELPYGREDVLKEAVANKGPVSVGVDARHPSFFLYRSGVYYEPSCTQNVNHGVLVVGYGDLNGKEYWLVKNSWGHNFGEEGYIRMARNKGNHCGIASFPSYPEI
CatL inh: inhibitors of human cathepsin L; P07711; purified cathepsin L, fluorogenic substrate, fluorescence; 58,000 compounds, 0.17% hits; inhibition, %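 (tested at 10 µM)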; in the data active = inhibition above about 45%;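 also: 0% = enzyme with no compound and 100% = no enzyme blank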
Target sequence (P07711 114-288 limits assumed): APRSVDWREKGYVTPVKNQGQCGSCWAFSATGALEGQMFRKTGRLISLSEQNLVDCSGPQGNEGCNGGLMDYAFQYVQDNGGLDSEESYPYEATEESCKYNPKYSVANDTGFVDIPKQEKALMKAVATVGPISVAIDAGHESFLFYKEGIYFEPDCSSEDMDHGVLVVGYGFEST
Target sequence (P07711 292-333 limits assumed): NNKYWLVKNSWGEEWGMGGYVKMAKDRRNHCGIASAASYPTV
Hsp90 block: displaces geldanamycin probe from tumor Hsp90. P07900. NCI-N417 lysate Hsp90, Cy3B-geldanamycin FP displacement. inhibition, % at 30 µM. 64,000 compounds, 0.35% hits. AID 429;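 active = inhibition above 50%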;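 also: 0% = tracer plus lysate wells and 100% = tracer alone without lysate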
CatB mix inh: human cathepsin B inhibition by mixtures. P07858. Purified cathepsin B, AMC dipeptide fluorescence, compound mixtures. inhibition, %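 (ten-compound pools at 5 µM per compound and 50 µM total)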. 62,000 compounds, 0.06% hits. AID 488; in the data active = inhibition above about 22%, passing the limit was not always enough;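 also: 0% = enzyme without compound and 100% = no enzyme blank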
mHtt clearance: mutant huntingtin protein clearance; HeLa Exon1htt(103Q)mCFP, aggregate imaging; zero = plate's median compound well; inhibition, % at 1.5 µM; 47,000 compounds, 0.42% hits; AID 853;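 active = inhibition of aggregate fluorescence above about 70%, also judged a hit by eye on the cell image, limit read from the data, passing the limit was not always enough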;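 also: cells exposed to compound for three days before fixation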
Starred values were filed as active, the others as inactive; nt = not tested or not shown. This is a sample that favours compounds with a hit; in the whole collection about 0.71% have one here.

SMILES | CatB inh | CatS block | CatL inh | Hsp90 block | CatB mix inh | mHtt clearance
Nc1ccc2ncccc2c1 | 3 | 2 | 10 | 70* | 2 | 53
Nc1cc(OC(=O)c2cccs2)nn1S(=O)(=O)c1ccccc1 | 76* | -2 | 3 | -3 | 69* | 32
O=C(O)CC(c1ccccc1)c1ccccc1 | 4 | 11 | -9 | 1 | 0 | 86*
CCCCOc1ccc(-c2nnn(CC(=O)Nc3ncc(CC(=O)OCC)s3)n2)cc1 | -1 | 16 | 5 | -5 | 6 | nt
COC(=O)c1ccccc1NC(=O)c1cnn2c(C(F)F)cc(C3CC3)nc12 | -4 | 14 | 0 | -1 | 5 | 76*
CC1CC(C)CN(C(=O)CCCn2c(=S)[nH]c3ccccc3c2=O)C1 (stereo not drawn) | -6 | 3 | 7 | -2 | 0 | 13
COc1cc(NS(=O)(=O)c2ccc([N+](=O)[O-])cc2[N+](=O)[O-])c2ncccc2c1 | nt | nt | nt | 26 | nt | nt
C[n+]1cc2c3c(ccc2c2ccc4cc5c(cc4c21)OCO5)OCO3 | nt | nt | nt | 9 | nt | nt
COc1ccc(Cl)c(Cn2c(NCc3ccccn3)nc3c2c(=O)n(C)c(=O)n3C)c1 | -2 | 22 | -1 | -3 | -1 | -13
COc1cccc2c1C(=O)c1c(O)c3c(c(O)c1C2=O)C[C@@](O)(C(=O)CO)C[C@@H]3O[C@H]1C[C@H](N)[C@H](O)[C@H](C)O1 | 6 | 15 | 21 | 73* | 6 | nt
CCc1ccccc1NC(=O)CSC1=C(C#N)C(c2ccc3c(c2)OCO3)C2=C(CCCC2=O)N1 (stereo not drawn) | 1 | 8 | 11 | -4 | -4 | 73*
O=c1cc(O)cc(/C=C/c2ccc(O)c(O)c2)o1 | nt | nt | nt | 83* | nt | nt
CCCN1CCCc2cc(CN)ccc21 | 2 | 2 | -3 | 80* | 6 | nt
COc1ccc(-c2cc3nc4n(c(=O)c3s2)CCOC4)cc1 | -7 | nt | -178 | -7 | nt | nt
CC(=O)Nc1cnc2ccccc2n1 | 2 | nt | 11 | 56* | nt | 20
Nc1nonc1-c1noc(CCCOc2ccc(Cl)cc2Cl)n1 | 1 | -8 | -5 | 0 | 2 | nt
Cc1ccc(CNc2ccc(O)cc2)cc1 | 0 | 9 | 9 | 56* | -2 | 11
CN1C2CC(OC(=O)[C@H](CO)c3ccccc3)CC1C1OC12 (stereo partly drawn) | nt | nt | nt | 3 | nt | nt
COc1cccc(OC)c1C(=O)Nc1ccc(CN2CCOCC2)cc1 | 2 | -1 | -7 | -1 | -7 | nt
COC1=CC(=O)OC12CCCCC2 | 3 | -3 | 5 | 0 | 1 | 70*
Cc1ccc(C2CC(=O)N(c3ccc(F)cc3)C3=C2C(=O)CCC3)cc1 (stereo not drawn) | nt | nt | nt | nt | nt | 79*
Cc1nn(-c2ccccc2)c(OC(=O)c2cccs2)c1S(=O)(=O)c1ccccc1 | 0 | 8 | 12 | 3 | -5 | 3
COc1ccc(OC)c(NC(=O)CSC2=C(C#N)C(c3ccco3)C3=C(CCCC3=O)N2)c1 (stereo not drawn) | -6 | nt | -10 | -4 | nt | nt
CCc1ccc(C(=O)CSc2n[nH]c(-c3ccncc3)n2)cc1 | nt | nt | nt | nt | nt | 25
CCOC(=O)c1ccc2nc(NC(NC(C)=O)(C(=O)OC)C(F)(F)F)sc2c1 (stereo not drawn) | 2 | 1 | 19 | -1 | 1 | nt
SMILES | CatB inh | CatS block | CatL inh | Hsp90 block | CatB mix inh | mHtt clearance
O=C(COc1ccc(-c2ccccc2)cc1)N1CCN(C(=O)c2cccnc2)CC1 | 3 | 4 | -12 | 92* | 2 | 18
CN1CCC2=C(CCCC2CCc2ccc(Cl)c(Cl)c2)C1 (stereo not drawn) | nt | nt | nt | 0 | nt | nt
S=C1NCCOCCOCCOCCOCCNC(=S)NCCOCCOCCOCCOCCN1 | nt | nt | nt | nt | nt | 78*
COC(=O)c1ccc(NC(=O)c2ccc(CN3CCOCC3)cc2)cc1 | 1 | 6 | 84* | -1 | 1 | 32
COc1ccc(OC)c(S(=O)(=O)Nc2ccc(O)c3ccccc23)c1 | -1 | -6 | -1 | 16 | -9 | 44
N#CC(Cc1ccc(O)c(O)c1)C(=O)N1CCc2ccccc21 (stereo not drawn) | nt | nt | nt | 81* | nt | nt
Nc1c(S(=O)(=O)O)cc(Nc2ccc(Nc3nc(Cl)nc(Nc4ccc(S(=O)(=O)O)cc4)n3)c(S(=O)(=O)O)c2)c2c1C(=O)c1ccccc1C2=O | nt | nt | nt | 39 | nt | nt
COCCSc1ccccc1C(=O)Nc1cc(C)on1 | -1 | 2 | 11 | -2 | 3 | 75*
COc1nc(N(C#N)CC(N)=O)nc(N2CCCC2)n1 | 37* | -4 | 1 | 5 | 23* | -2

From PubChem
